Inconclusive results are not listed. Activity calls are given as the source filed them. The calls were made as follows, unless noted: active = hit-call score of the fitted dose curve at least 0.9, where 1 is the maximum; inactive = score below 0.9.
Experiments:
[1] = IUF_NPC5_oligodendrocyte_differentiation_120hr: Leibniz Research Institute for Environmental Medicine (IUF) 120-hour Oligodendrocyte Differentiation Assay (NPC5) (AID 2284304; active = hit-call score of the fitted dose curve at least 0.9, where 1 is the maximum;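 also: primary human fetal neural progenitor spheres plated to migrate and differentiate; share of O4-positive cells among Hoechst nuclei found by CNN image analysis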)
How it was run: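 After plating on poly-D-lysine/laminin, fetal-derived hNPC spheres differentiated for 120 h at 37C in compound-containing N2 medium, refreshed by half on day 3. O4 immunostaining over Hoechst nuclei in the migration zone gave oligodendrocyte percentage relative to DMSO.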

[2] = IUF_NPC4_neurite_area_120hr: Leibniz Research Institute for Environmental Medicine (IUF) 120-hour Neuronal Morphology Assay for Neurite Area (NPC4) (AID 2284305; active = hit-call score of the fitted dose curve at least 0.9, where 1 is the maximum)
How it was run: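 hNPC spheres on PDL/laminin, N2 medium, 37C/5% CO2; dosed day 0, half-medium refresh day 3; fixed 120 h; TUBB3/Hoechst ICC, high-content imaging; neurite area = mean pixels per neuron (nuclei excluded); DMSO baseline, max 0.1%.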

[3] = IUF_NPC2-5_cytotoxicity_72hr: Cytotoxicity Assessment at 72 hours in the Leibniz Research Institute for Environmental Medicine (IUF) Neural Progenitor Cell Migration and Differentiation Assay for Cytotoxicity (NPC2-5) (AID 2284306; active = hit-call score of the fitted dose curve at least 0.9, where 1 is the maximum;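 also: LDH release into supernatant measured by resorufin fluorescence marking membrane damage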)
How it was run: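 hNPC spheres (0.3 mm), PDL/laminin, DMEM/F12 3:1 + 1% N2; cpd from d0, 7 concs + SC, DMSO max 0.1%; half-medium refresh d3. Readout: supernatant LDH via resorufin fluorescence (RFU), 72 h; gain-of-signal fit.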

[4] = IUF_NPC2-5_cytotoxicity_120hr: Cytotoxicity Assessment at 120 hours in the Leibniz Research Institute for Environmental Medicine (IUF) Neural Progenitor Cell Migration and Differentiation Assay (NPC2-5) (AID 2284307; active = hit-call score of the fitted dose curve at least 0.9, where 1 is the maximum;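 also: LDH released into supernatant as membrane damage marker via resorufin fluorescence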)
How it was run: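 Membrane-integrity loss is quantified by LDH in supernatant after five days of exposure of migrating, differentiating human fetal NPC spheres; seven serially diluted concentrations are tested with DMSO kept at or below 0.1%.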

[5] = IUF_NPC2-5_cell_number_120hr: Cell Number Assessment at 120 hours in the Leibniz Research Institute for Environmental Medicine (IUF) Neural Progenitor Cell Migration and Differentiation Assay (NPC2-5) (AID 2284308);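 also: count of Hoechst-stained nuclei in migration zone around plated human neural progenitor spheres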
How it was run: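 Seven-point serial dilutions plus solvent control were applied to plated 0.3 mm hNPC spheres at differentiation start, with medium half-replaced at day 3. Nuclei positive for Hoechst in the migration zone were enumerated at 120 h.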

[6] = IUF_NPC2-5_viability_120hr: Viability Assessment at 120 hours in the Leibniz Research Institute for Environmental Medicine (IUF) Neural Progenitor Cell Migration and Differentiation Assay (NPC2-5) (AID 2284312)
How it was run: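 Human fetal neural progenitor spheres (0.3 mm) plated on poly-D-lysine/laminin in N2 differentiation medium, exposed 120 h with half-medium refresh at day 3. Viability by alamar blue resazurin fluorescence; 7 concentrations, DMSO max 0.1%.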

[7] = IUF_NPC1_cytotoxicity_72hr: Cytotoxicity Assessment at 72 hours in the Leibniz Research Institute for Environmental Medicine (IUF) Neural Progenitor Cell Proliferation Assay (NPC1) (AID 2284332; active = hit-call score of the fitted dose curve at least 0.9, where 1 is the maximum;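 also: rising LDH signal means more cytotoxicity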)
How it was run: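 LDH in supernatant, resazurin→resorufin fluorescence (RFU), 72 h exposure, no re-dosing. Cells: primary hNPC spheres, one per well, EGF+FGF medium, 37C/5% CO2, pH 7.2-7.6. Fit: positive direction vs baseline and dynamic range.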

[8] = target: Estrogen receptor (Homo sapiens) (UniProt P03372); test: CCTE_Deisenroth_AIME_96WELL_LUC_Active: CCTE's 96-well Estrogen Receptor Transactivation Assay with AIME metabolic competence (ERTA luciferase; metabolism positive), Deisenroth Lab (AID 2284023; active = hit-call score of the fitted dose curve at least 0.9, where 1 is the maximum)
How it was run: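 Metabolism-positive mode: induced rat hepatic S9 in alginate microspheres conditions test solutions (0.002 - 200 uM, 10 points) for 2 hours. VM7Luc4E2 ER luciferase reporter cells then exposed 24 h; positive-direction fit against 17beta-estradiol, n=4 typical.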

[9] = target: Estrogen receptor (Homo sapiens) (UniProt P03372); test: CCTE_Deisenroth_AIME_96WELL_LUC_Inactive: CCTE's 96-well Estrogen Receptor Transactivation Assay without AIME metabolic competence (ERTA luciferase; metabolism negative), Deisenroth Lab (AID 2284025; active = hit-call score of the fitted dose curve at least 0.9, where 1 is the maximum)
How it was run: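 Metabolism-negative arm: chemicals (0.002–200 uM, 10 points) incubated 2 h with alginate-water microspheres, then medium moved onto VM7Luc4E2 cells for 24 h luciferase read-out. Positive direction vs 17beta-estradiol; n≥4 experiments.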

[10] = CCTE_Deisenroth_AIME_96WELL_CTox_Active: Cytotoxicity Assessment (CTOX) in CCTE's 96-well Estrogen Receptor Transactivation Assay with AIME metabolic competence (metabolism positive), Deisenroth Lab (AID 2284028; active = hit-call score of the fitted dose curve at least 0.9, where 1 is the maximum)
How it was run: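 Cytotoxicity in VM7Luc4E2 breast cells after 24 h exposure to medium from a 2 h metabolic pre-incubation with induced rat hepatic S9 in alginate microspheres; fluorescent live-cell protease readout, 10-point series 0.002–200 uM, n=4.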

[11] = CCTE_Deisenroth_AIME_96WELL_CTox_Inactive: Cytotoxicity Assessment (CTOX) in CCTE's 96-well Estrogen Receptor Transactivation Assay without AIME metabolic competence (metabolism negative), Deisenroth Lab (AID 2284029; active = hit-call score of the fitted dose curve at least 0.9, where 1 is the maximum)
How it was run: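 Cytotoxicity in VM7Luc4E2 breast cells was scored as loss of fluorescent signal from a live-cell protease substrate 24 h after exposure, using bidirectional curve fitting. Test media came from a 2 h metabolism-negative pre-incubation (alginate-water, no hepatic S9) of compounds at 0.002-200 uM, with at least four replicates.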

[12] = UKN5_HCS_SBAD2_cell_viability: Viability Assessment in the University of Konstanz (UKN) Leist Lab Neurite Outgrowth Assay in human iPSC-derived immature Dorsal Root Ganglia Neurons (UKN5) (AID 2284056)
How it was run: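 iPSC-derived immature peripheral neurons (SBAD2) seeded on Matrigel with CHIR99021, SU5402 and DAPT, dosed 1 h later for 24 h. Viability from Hoechst H-33342 and calcein-AM live staining, high-content imaging; bidirectional fit versus DMSO.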

[13] = UKN5_HCS_SBAD2_neurite_outgrowth: University of Konstanz (UKN) Leist Lab Neurite Outgrowth Assay in human iPSC-derived immature Dorsal Root Ganglia Neurons (UKN5) (AID 2284070); conditions: actives raise or lower the signal
How it was run: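 Cryopreserved SBAD2 peripheral neurons were seeded at 100.000 cells/cm2 in N2-S/KSR medium containing CHIR99021, SU5402 and DAPT, then exposed to compounds for 24 h. Neurite area from calcein-AM high-content imaging was fitted bidirectionally against DMSO.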

[14] = UKN4_HCS_LUHMES_neurite_outgrowth: University of Konstanz (UKN) Leist Lab Neurite Outgrowth Assay in human LUHMES cells (UKN4) (AID 2284206); conditions: actives raise or lower the signal
How it was run: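 Read-out: calcein-AM neurite area by high-content fluorescence imaging, with Hoechst H-33342 viability counterstain, after 24 h chemical exposure of day-2 differentiated LUHMES cells. Activity fitted bidirectionally against DMSO baseline.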

[15] = IUF_NPC1b_proliferation_BrdU_72hr: Leibniz Research Institute for Environmental Medicine (IUF) 72-hour Neural Progenitor Cell Bromodeoxyuridine (BrdU) Proliferation Assay (NPC1b) (AID 2284207)
How it was run: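 Luminescent BrdU ELISA measured DNA synthesis during the last 16 h of a 72 h exposure of primary human neural progenitor spheres grown with EGF and FGF. Signal was fitted relative to DMSO controls.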

[16] = IUF_NPC1_viability_72hr: Viability Assessment at 72 hours in the Leibniz Research Institute for Environmental Medicine (IUF) Neural Progenitor Cell Proliferation Assay (NPC1) (AID 2284209)
How it was run: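 Alamar blue fluorescence (RFU) after 72 h exposure, normalized to DMSO baseline. hNPC spheres from GW 16-19 fetal cortex, single sphere per well in growth-factor medium; no compound renewal.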

[17] = UKN4_HCS_LUHMES_cell_viability: Viability Assessment in the University of Konstanz (UKN) Leist Lab Neurite Outgrowth Assay in human LUHMES cells (UKN4) (AID 2284232)
How it was run: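 Day-2 differentiated LUHMES, 30000 cells/well, dosed ~30 min–2 h post-seeding; 24 h treatment incl. staining; Hoechst H-33342 + calcein-AM at 23.5 h; HCS imaging; DMSO-normalized, bidirectional fit.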

[18] = IUF_NPC2c_oligodendrocyte_migration_120hr: Leibniz Research Institute for Environmental Medicine (IUF) 120-hour Neural Progenitor Cell Migration Assay for Oligodendrocyte Migration (NPC2c) (AID 2284297);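 also: O4-positive oligodendrocyte migration distance divided by radial glia migration distance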
How it was run: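 Using fetal brain neural progenitor spheres differentiating in N2 medium at 37C, compounds were present for 120 h. Oligodendrocyte migration distance, normalized to radial glia migration, was measured from imaged O4 staining.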

[19] = IUF_NPC2a_radial_glia_migration_120hr: Leibniz Research Institute for Environmental Medicine (IUF) 120-hour Neural Progenitor Cell Migration Assay for Radial Glia Migration (NPC2a) (AID 2284298)
How it was run: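 Exposure of 0.3 mm primary hNPC spheres runs day 0 to 120 h with a half-volume medium change at day 3. Fixed cells get Hoechst staining; high-content analysis of nuclear positions yields radial glia migration distance per well, compared against DMSO controls.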

[20] = IUF_NPC2a_radial_glia_migration_72hr: Leibniz Research Institute for Environmental Medicine (IUF) 72-hour Neural Progenitor Cell Migration Assay for Radial Glia Migration (NPC2a) (AID 2284299)
How it was run: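 Readout: mean of four manual brightfield measurements of radial glia migration distance (um) at 72 h. hNPC spheres (0.3 mm) exposed to 7 compound concentrations plus solvent control on PDL/laminin, 37C, 5% CO2; activity fitted relative to DMSO.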

[21] = IUF_NPC2b_neuronal_migration_120hr: Leibniz Research Institute for Environmental Medicine (IUF) 120-hour Neural Progenitor Cell Migration Assay for Neuron Migration (NPC2b) (AID 2284300)
How it was run: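 Fetal human NPC spheres migrate on PDL/laminin during 120 h compound treatment; neuronal migration distance, glia-normalized, scored versus DMSO control.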

[22] = IUF_NPC3_neuronal_differentiation_120hr: Leibniz Research Institute for Environmental Medicine (IUF) 120-hour Neuronal Differentiation Assay (NPC3) (AID 2284301)
How it was run: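 hNPC spheres, PDL/laminin, DMEM/F12 3:1 + 1% N2, 37C, 5% CO2; 7 concentrations + solvent control, 5 d exposure, half-change day 3. Fix 120 h; TUBB3/Hoechst ICC, CNN neuron calling; % neurons vs nuclei, DMSO-normalized.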

[23] = IUF_NPC4_neurite_length_120hr: Leibniz Research Institute for Environmental Medicine (IUF) 120-hour Neuronal Morphology Assay for Neurite Length (NPC4) (AID 2284302)
How it was run: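 hNPC spheres (0.3 mm, fetal brain GW 16-19) on PDL/laminin, DMEM:F12 3:1 + 1% N2, 37C 5% CO2; 7 concs + solvent control, day 0-5, half medium change d3; fix 120 h, TUBB3 ICC, mean neurite length um vs DMSO.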

Measured: AC50

Chain of Estrogen receptor (Homo sapiens) (P03372 whole entry, looked up): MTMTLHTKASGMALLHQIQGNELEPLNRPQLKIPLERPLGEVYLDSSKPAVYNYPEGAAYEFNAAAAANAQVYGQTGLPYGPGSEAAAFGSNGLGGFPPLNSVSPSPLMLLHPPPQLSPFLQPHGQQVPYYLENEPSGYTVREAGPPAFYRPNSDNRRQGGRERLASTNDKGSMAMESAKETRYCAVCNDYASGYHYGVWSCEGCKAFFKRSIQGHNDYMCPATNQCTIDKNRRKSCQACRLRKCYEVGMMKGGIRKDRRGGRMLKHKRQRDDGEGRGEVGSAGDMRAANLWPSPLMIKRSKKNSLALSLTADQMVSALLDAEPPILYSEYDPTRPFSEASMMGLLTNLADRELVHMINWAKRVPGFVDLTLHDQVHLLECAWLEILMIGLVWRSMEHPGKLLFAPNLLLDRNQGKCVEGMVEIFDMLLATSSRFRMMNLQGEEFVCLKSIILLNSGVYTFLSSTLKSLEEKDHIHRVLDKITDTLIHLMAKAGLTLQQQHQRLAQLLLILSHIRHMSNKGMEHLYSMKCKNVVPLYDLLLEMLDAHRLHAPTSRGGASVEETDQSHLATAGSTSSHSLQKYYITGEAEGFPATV

CN(C)CCCn1cc(C2=C(c3c[nH]c4ccccc34)C(=O)NC2=O)c2ccccc21
inactive: [7]
active: [1] 0.746 µM | [2] 7.2 µM | [3] 13.9 µM | [4] 8.39 µM | [5] 2.31 µM | [6] 6.01 µM

Oc1ccccc1Cc1ccccc1
active: [8] 27.7 µM | [9] 27.7 µM | [10] 162 µM | [11] 175 µM

CC(=O)OC/N=[N+](\C)[O-]
active: [13] 613 µM | [14] 721 µM | [15] 371 µM | [16] 1150 µM
inactive: [12] | [17] | [18] | [19] | [20] | [21] | [22] | [23] | [1] | [2] | [5] | [6]
